Source: PubChem (National Center for Advancing Translational Sciences (NCATS))
Compounds with a hit are over-represented: about 11% of the library has one in this group of screens.
FBPA coupling cs – inhibits coupling enzyme system, counter-screen for aldolase hits; coupling enzyme system counterscreen, AmpLite Red fluorescence; activity change, negative = inhibition, % at 58.2 µM, hits read low; 290,000 compounds, 0.67% hits; AID 2472; in the data active means activity change below about -30%
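Coupling enzymes only (glyceraldehyde-3-phosphate) + compound, at 57.5 uM final, 10 min RT; add substrate/coupling/AmpLite Red mix, 20 min RT; fluorescence ex 525/em 598 nm. Actives flag coupling-system interference.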
Tau FP inhib – tau fibrillization inhibition (FP); P10636; K18 P301L tau heparin fibrillization, Alexa594 FP, 6 h; Potency, µM (top dose mostly 57.7 µM), hits mostly inhibitors; 280,000 compounds, 0.39% hits; AID 1468; further: nearly all actives have a fitted effect of over 55% in size
Target sequence (P10636 561-689 P618L limits assumed): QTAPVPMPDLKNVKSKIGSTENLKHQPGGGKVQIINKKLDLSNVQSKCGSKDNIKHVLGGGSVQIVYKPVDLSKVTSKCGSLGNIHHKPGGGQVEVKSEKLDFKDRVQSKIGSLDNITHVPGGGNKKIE
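FP of Alexa 594-tau after heparin (20 uM) induction. Substrate: human K18 P301L, 15 uM unlabeled, 0.24 uM labeled. Buffer 100 mM sodium acetate pH 7. 6 hr, 37 C.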
G9a inh – inhibitors of human histone lysine methyltransferase G9a | Q96KQ7 | G9a H3K9 monomethylation, AlphaScreen, 2 h | Potency, µM (highest dose often 102 µM), most hits filed as inhibitors | 350,000 compounds, 8.8% hits | AID 504332; further: nearly all actives have a fitted effect of over 75% in size
Target sequence (Q96KQ7 913-1193 limits assumed): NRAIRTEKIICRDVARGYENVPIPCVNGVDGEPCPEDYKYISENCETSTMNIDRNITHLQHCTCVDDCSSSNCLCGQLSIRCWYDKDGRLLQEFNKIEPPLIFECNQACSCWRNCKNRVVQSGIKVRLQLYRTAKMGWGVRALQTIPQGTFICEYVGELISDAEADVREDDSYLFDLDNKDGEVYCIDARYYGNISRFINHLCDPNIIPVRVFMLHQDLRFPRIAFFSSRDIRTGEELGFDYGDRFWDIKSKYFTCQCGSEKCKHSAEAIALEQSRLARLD
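Quantitative HTS format: methyltransferase activity on a biotin-tagged H3K9 peptide is measured by AlphaScreen, using a rabbit anti-monomethyl-H3K9 antibody with streptavidin donor and anti-IgG acceptor beads. Final levels are 20 nM enzyme, 500 nM peptide, 20 uM SAM; 2 h RT.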
Tau ThT inhib – inhibitors of human tau fibril formation, thioflavin T binding | recombinant tau K18 P301L, heparin-induced fibrillization, ThT fluorescence | Potency, µM (titrated, usually from 57.4 µM), actives largely listed as inhibitors | 270,000 compounds, 2.1% hits; further: nearly all actives have a fitted effect of over 55% in size
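Fibril formation assay: tau K18 P301L at 15 uM with trace Alexa 594 label, heparin inducer 20 uM, pH 7 sodium acetate buffer, 37 C for 6 hr; endpoint ThT signal.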
Tau fluor counter – counter-screen for tau fibril formation inhibitors | 280,000 compounds, 0.93% hits | tau K18 P301L (four-repeat tau fragment) Alexa594 fluorescence, heparin fibrillization | AID 1463 | Potency, µM (doses to about 57.7 µM); further: nearly all actives have a fitted effect of over 55% in size
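Human K18 P301L tau (15 uM unlabeled plus 0.24 uM Alexa 594-labeled, final) in 100 mM sodium acetate pH 7 was mixed with compound and 20 uM heparin and incubated 6 hr at 37 C.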
Sfp inh – inhibitors of Bacillus subtilis Sfp phosphopantetheinyl transferase. Potency, µM, usual class: inhibitors. 310,000 compounds, 3.5% hits. Biochemical Sfp PPTase activity, qHTS. Q9F4F7;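 further: the enzyme is Sfp with the accession as filed and its product quenches rhodamine fluorescence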
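With Hepes-Na pH 7.6 buffer containing 10 mM MgCl2, Sfp (15 nM) modified BHQ-2-YbbR (12.5 uM) using rhodamine-CoA (5 uM). Two reads 30 minutes apart at 525/598 nm yielded each well's rate.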
A number is an active result; [ ] = dose if it differs, or a comment. Unless noted, the call rests on the fitted dose curve; in most records, active means well fitted curve in the direction sought with a large enough effect; inconclusive means small, poorly fitted or top-dose-only effect, or another doubt; inactive means no such curve, though single readings can be large; an effect the other way counts as inactive or inconclusive.

For COc1ccc(C(=O)NNc2ncnc3c2cnn3-c2cccc(Cl)c2)cc1OC the results were Tau FP inhib inconclusive, G9a inh inactive, Tau ThT inhib inactive and Tau fluor counter inconclusive.
CCOC(=O)C1=C(CN2CCN(c3ccc(OC)cc3)CC2)NC(=O)NC1c1ccc(Cl)cc1 (centres undefined) was read as Tau FP inhib inactive, G9a inh 7.94µM, Tau ThT inhib inconclusive and Tau fluor counter inconclusive.
COc1ccc(C)cc1NC(=O)C1CCCN(S(=O)(=O)c2ccc3c(c2)oc(=O)n3C)C1 (centres undefined) was read as Tau FP inhib inactive, G9a inh inactive, Tau ThT inhib inactive and Tau fluor counter inactive.
For COc1ccc(Br)c(C(=O)N(C)CC(=O)Nc2ccc(N3CCOCC3)cc2)c1 the results were G9a inh 20µM.
For Cc1ccccc1C(=O)NNC1=NCCC1 the results were FBPA coupling cs inactive, Tau FP inhib inactive, G9a inh 2µM, Tau ThT inhib inactive, Tau fluor counter inactive and Sfp inh inactive.
For CNc1nc(NN)nc(Nc2ccccc2)n1 the results were FBPA coupling cs inactive, G9a inh inactive[0.501 µM] and Sfp inh inactive.
CCOc1ccc(CCNC(=O)c2cnccn2)cc1OCC was read as FBPA coupling cs inactive, G9a inh inactive and Sfp inh inactive.
Screening Cc1ccc(CNC(=O)C2CCC(=O)N(Cc3ccc(Cl)cc3)C2)cc1F (centres undefined) returned Sfp inh inactive.
Screening CN(C(=O)CSc1nc(-c2ccccc2)cn1N)C(c1ccccc1)c1ccccc1 returned FBPA coupling cs inactive, Tau FP inhib inactive, G9a inh 18µM, Tau ThT inhib inconclusive, Tau fluor counter inconclusive and Sfp inh inactive.
For COc1cccc(-n2c(C)cc(/C=C3/C(=N)N4C(=NC3=O)SN=C4S(C)(=O)=O)c2C)c1 the results were FBPA coupling cs inactive, Tau FP inhib inactive, G9a inh 45µM, Tau ThT inhib inconclusive, Tau fluor counter inconclusive and Sfp inh inactive.
Screening Cc1ccccc1Nc1ccc(S(=O)(=O)N2CCOCC2)cc1[N+](=O)[O-] returned FBPA coupling cs inactive, Tau FP inhib inactive, G9a inh inconclusive, Tau ThT inhib inactive, Tau fluor counter inactive and Sfp inh inactive.
`CCN(CC(=O)c1c(N)n(C)c(=O)n(C)c1=O)c1cccc2ccccc12` gave FBPA coupling cs -43.4, Tau FP inhib inconclusive, G9a inh inconclusive, Tau ThT inhib inactive, Tau fluor counter inconclusive and Sfp inh inconclusive.
For O=C1CC(N(O)C2CC(=O)N(Cc3ccccc3)C2=O)C(=O)N1Cc1ccccc1 (centres undefined) the results were FBPA coupling cs inactive, Tau FP inhib inactive, Tau ThT inhib inactive, Tau fluor counter inactive and Sfp inh 44.7µM.
`COc1ccc2[nH]c(C)c(C(=O)CN3CCc4cc(OC)c(OC)cc4C3)c2c1` gave FBPA coupling cs inactive, Tau FP inhib inactive, G9a inh 50.1µM, Tau ThT inhib inactive, Tau fluor counter inconclusive and Sfp inh inactive.
COc1ccc(Nc2nc(N3CCOCC3)nc(N3CCOCC3)n2)c(OC)c1 was read as FBPA coupling cs inactive, G9a inh inactive[0.501 µM] and Sfp inh inactive.
CCOc1ccc(C(=O)N2CCN(c3cnn(-c4ccccc4)c(=O)c3Cl)CC2)cc1 was read as FBPA coupling cs inactive, Tau FP inhib inactive, G9a inh inactive, Tau ThT inhib inactive, Tau fluor counter inactive and Sfp inh inactive.
COc1cc(C)c(NC(c2ccccc2)c2ccccc2)cc1OC was read as FBPA coupling cs inactive, Tau FP inhib inactive, G9a inh 28.2µM, Tau ThT inhib inconclusive, Tau fluor counter inactive and Sfp inh inactive.
`Cc1c(C(=O)Nc2ccccc2N2CCN(C)CC2)oc2ccc(F)cc12` gave G9a inh 32µM.
CCOC(=O)c1ccc(NC(=O)C(Cc2ccccc2)NS(=O)(=O)c2ccc(Br)s2)cc1 (centres undefined) was read as Tau FP inhib inactive, G9a inh inactive, Tau ThT inhib inactive and Tau fluor counter inactive.
O=C(Nc1ccc(-c2csc(Nc3cccc(C(F)(F)F)c3)n2)cc1)c1cc([N+](=O)[O-])cc(C(F)(F)F)c1 was read as FBPA coupling cs inactive, Tau FP inhib inactive, G9a inh inactive[12.7 µM], Tau ThT inhib inconclusive, Tau fluor counter 3.5µM[quencher] and Sfp inh inactive.
`CCOc1cc2[nH]c(=S)n(Cc3ccc(C(=O)O)cc3)c(=O)c2cc1OCC` gave FBPA coupling cs inactive, G9a inh 17.8µM and Sfp inh inactive.
Cc1ccc(C)c2nc3sc(C(=O)N4CCOCC4)c(N)c3cc12 was read as FBPA coupling cs inactive, Tau FP inhib inactive[2.34 µM], G9a inh inactive, Tau ThT inhib inactive, Tau fluor counter inactive[2.34 µM] and Sfp inh inactive.
Cc1ccccc1N1CC(C(=O)Nc2nnc(SCCN3CCOCC3)s2)CC1=O (centres undefined) was read as G9a inh 16µM and Sfp inh inactive.
`O=C(COC(=O)c1ccccc1Cc1ccccc1)Nc1ccc(SC(F)F)cc1` gave FBPA coupling cs inactive, Tau FP inhib 25µM, G9a inh inactive, Tau ThT inhib inactive, Tau fluor counter inconclusive and Sfp inh inactive.
`COc1ccc(C(=O)NC(=S)Nc2cccnc2)cc1Cl` gave FBPA coupling cs inactive, G9a inh 50.1µM and Sfp inh inactive.
COc1ccc(C2=NN(C(=O)COc3ncnc4ccccc34)C(c3ccco3)C2)cc1 (centres undefined) was read as FBPA coupling cs inactive, Tau FP inhib inactive, G9a inh inconclusive, Tau ThT inhib inactive, Tau fluor counter inactive and Sfp inh inactive.
Screening CCCCc1ccc(Nc2cc(C)nc(-n3nc(C)cc3C)n2)cc1 returned Tau FP inhib inconclusive, G9a inh inactive, Tau ThT inhib inconclusive and Tau fluor counter inconclusive.
Fc1ccc(Nc2nc3ccccc3n3cnnc23)c(F)c1 was read as Tau FP inhib inactive, G9a inh inactive, Tau ThT inhib inactive and Tau fluor counter inactive.
`COc1ccc(CNc2nc(-c3ccco3)nn2C(=O)c2ccccc2Cl)cc1` gave Tau FP inhib inconclusive, G9a inh inactive, Tau ThT inhib inactive and Tau fluor counter inactive.
Screening CCOc1ccc(NC(=O)N2CC3CCCN3c3ccccc32)cc1 (centres undefined) returned Tau FP inhib inactive, G9a inh inconclusive, Tau ThT inhib inconclusive and Tau fluor counter inconclusive.
Screening Cc1cc(C(=O)COc2ccc([N+](=O)[O-])cc2)c(C)n1C1CC1 returned FBPA coupling cs inactive, Tau FP inhib inactive, G9a inh inactive, Tau ThT inhib inactive, Tau fluor counter inactive and Sfp inh inactive.
Screening CN1CCN(C=NC2=NN(c3cccc(C(F)(F)F)c3)CC2)CC1 returned FBPA coupling cs inactive, Tau FP inhib inactive, G9a inh 2.82µM, Tau ThT inhib inconclusive, Tau fluor counter inactive and Sfp inh inactive.
`Cc1ccc(CNC(=O)c2ccc3c(c2)CCN3S(=O)(=O)c2ccccc2)cc1` gave Tau FP inhib inactive, G9a inh 5.6µM, Tau ThT inhib inactive and Tau fluor counter inactive.
